From PubChem
KCNQ2 pot = potentiators of rat KCNQ2 potassium channel | O88943 | B-score at 10 µM | 0.54% of 310,000 active | CHO-K1 KCNQ2, FluxOR thallium flux fluorescence; active compounds read high | AID 2239;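 active = fluorescence ratio B-score at least 3 SD of library B-scores, with initial fluorescence B-score within 3 of them, cut at about 5.3 in these data; same plate scores as AID 2156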;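 also: B-score of peak minus minimum over baseline fluorescence ratio after K+ and Tl+ stimulus; positive B-score means potentiation of KCNQ2 with more thallium influx and brighter signal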
KCNQ2 inh = inhibitors of rat KCNQ2 potassium channel; O88943; CHO-K1 KCNQ2, FluxOR thallium flux, 20 min; active compounds read low; B-score at 10 µM; 1.1% of 310,000 active;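 active = fluorescence ratio B-score at most minus 3 library SDs, with starting brightness B-score within 2 library SDs, cut at about -5.5 in these data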
KCNQ2 inh conf = rat KCNQ2 channel inhibition, confirmatory screen; shares compounds with KCNQ2 inh; KCNQ2-expressing cells, thallium flux; active compounds read low; activity change, negative = inhibition, % at 10 µM; 57% of 1,000 active
KCNQ1 spec = selectivity of KCNQ2 inhibitors against human KCNQ1 | activity change, negative = inhibition, % at 10 µM | 15% of 1,000 active | KCNQ1-expressing cells, FluxOR thallium flux fluorescence; active compounds read low | shares compounds with KCNQ2 inh;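 active = activity change at least 3 SD of negative controls below their mean in both duplicate wells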;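 also: CHO cells stably transfected with KCNQ1 and depolarized by potassium stimulus; peak minus minimum fluorescence over baseline after thallium addition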
CHO parental ctr = counter-screen for KCNQ2 inhibitors: effect in parental CHO cells; shares compounds with KCNQ2 inh; thallium flux counter-screen; active compounds read low; activity change, % at 10 µM; 14% of 1,000 active; AID 493029
KCNQ2 patch conf = confirmation of rat KCNQ2 potassium channel inhibitors; 49% of 550 active; KCNQ2-expressing cells, automated patch clamp current; calls only at 10 µM; shares compounds with KCNQ2 inh; AID 588531
Hits are given with their value; - = inactive; . = not tested or not shown; + = active, no number. An excerpt weighted towards active compounds, which were near 1.6% of everything screened. Unless noted, no rule for the calls is given here.

SMILES	KCNQ2 pot	KCNQ2 inh	KCNQ2 inh conf	KCNQ1 spec	CHO parental ctr	others
CCOP(=O)(OCC)C(NC(=O)Nc1c(C)cc(C)cc1C)c1ccccc1 (centres undefined)	-	-9.2	-21%	-	-	KCNQ2 patch conf=+
COc1cc(C(=O)Nc2cccc(C)c2C)c(Br)c(OC)c1OC	-	-8	-24%	-	-	KCNQ2 patch conf=+
CCOC(=O)C1=C(COC(=O)c2ccc(OC)c(OC)c2OC)NC(=O)NC1C (centres undefined)	-	-	.	.	.
CN(C)c1ccnc(NCc2ccccc2)c1C#N	-	-	.	.	.
CC(C)Cn1c(O)c(N=NC(=O)c2cccc(S(=O)(=O)N3CCCCC3)c2)c2ccccc21	-	-9.3	-	-	-
Brc1csc(C=Nc2ccc3c(c2)OCCOCCOCCOCCO3)c1	-	-	.	.	.
COc1ccc(NC(=O)C2CCCO2)c(OC)c1 (centres undefined)	.	-	.	.	.
CCn1cnc2c1c(=O)n(Cc1csc(-c3ccccc3)n1)c(=O)n2Cc1ccccc1	-	-9.4	-16%	-	-	KCNQ2 patch conf=-
COc1ccc(-c2cc(C(=O)N3CCCCCC3)c3cc(C)ccc3n2)cc1	-	-8.5	-30%	-	-	KCNQ2 patch conf=+
Cc1ccc(-n2ncc3c2CC(C)(C)CC3NC(=O)CCc2ccc(=O)[nH]n2)cc1 (centres undefined)	-	-	.	.	.
Cc1ccc(C(=O)N2CCC(C)CC2)cc1NC1=NC2CS(=O)(=O)CC2S1 (centres undefined)	.	-	.	.	.
O=C(c1cc(-c2ccccc2)nc2ccccc12)N1CCCc2ccccc21	.	-	.	.	.
CCN(c1ccccc1)S(=O)(=O)c1ccc(OC)c(NC(=O)COc2ccc(C(C)=O)cc2)c1	-	-	.	.	.
CCn1c(SCc2nc3ccccc3s2)nnc1-c1ccccc1	.	-	.	.	.
Cc1ccc(C(C(=O)NCc2ccc(F)cc2)N(C(=O)c2csnn2)C2CC2)o1 (centres undefined)	-	-8.7	-20%	-	-	KCNQ2 patch conf=+
Cc1ccc(SCc2cn3c(C)csc3n2)cc1	-	-8.1	-	-	-
CC1CCCC/C1=N/Nc1ccc([N+](=O)[O-])cc1[N+](=O)[O-] (centres undefined)	-	-	.	.	.
CC(=O)c1cccc(NC(=O)c2cc(-c3ccco3)nc3ccccc23)c1	.	-	.	.	.
CCn1nc(C(=O)Nc2ccccc2N2CCCC2)c2ccccc2c1=O	-	-8	-38%	-	-	KCNQ2 patch conf=-
C=CCn1c(/N=C/c2ccc(OC)cc2)nc2ccccc21	-	-	.	.	.
CCn1c(C(=O)N2CCC(Cc3ccccc3)CC2)cc2sccc21	-	-7.2	-	-	-
Cc1sc2nc(SCc3ccccc3)n(Cc3ccco3)c(=O)c2c1C	.	-	.	.	.
CCOC(=O)CN=C/C(C(=O)Nc1nccs1)=C(/C)O	-	-	.	.	.
Cc1ccc(/C=C(\C#N)C(=O)Nc2cccc(C)n2)cc1	.	-	.	.	.
COC(=O)Nc1c(-c2ccccc2)nc2ccc(Cl)cn12	.	-	.	.	.
SMILES	KCNQ2 pot	KCNQ2 inh	KCNQ2 inh conf	KCNQ1 spec	CHO parental ctr	others
CCc1ccc(NC(=O)CCc2ccc(CC)o2)cc1	-	-	.	.	.
CCOC(=O)N1CCc2c(sc3c2c(=O)n(Cc2ccccc2)c(=O)n3CC(=O)NCC2CCCO2)C1 (centres undefined)	-	-	.	.	.
O=C(NCCOc1ccccc1)C1CCC(=O)N(CCN2CCOCC2)C1 (centres undefined)	-	-	.	.	.
CSCC[C@H](NC(=O)OC(C)(C)C)c1nnc(SCc2cccc(F)c2)o1	.	-	.	.	.
CC(=O)c1ccc(NC(=O)c2ccc3nc(-c4ccco4)c(-c4ccco4)nc3c2)cc1	.	-	.	.	.
CCOC(=O)c1c(NC(=S)Nc2ccccc2)sc2c1CC(C)(C)SC2	.	-	.	.	.
O=C(N1CCN(c2ccccc2F)CC1)C12CC3CC(CC(C3)C1)C2	-	-7.6	-26%	-	-	KCNQ2 patch conf=+
CC(C)c1ccc2c(c1)C(N1CCNCC1)Cc1ccc(F)cc1S2 (centres undefined)	-	-9.7	-38%	-36%	-31%	KCNQ2 patch conf=-
Cn1c(CNc2ccc(Cl)cc2)nnc1SCc1ccccc1	.	-	.	.	.
CCOC(=O)C(C)CC(C)C(=O)N1CCOCCOCCN(C(=O)C(C)CC(C)C(=O)OCC)CCOCC1 (centres undefined)	-	-	.	.	.
COC(=O)Cc1ccc(NC(=S)NCCC(C)C)cc1	.	-	.	.	.
Cc1ccc(NC(CC(=O)c2ccccc2)c2ccc(F)cc2)cc1 (centres undefined)	.	-	.	.	.
COC(=O)C(NC(C)=O)(Nc1nc(C)cs1)C(F)(F)F (centres undefined)	.	-	.	.	.
CCN(CC)CCN(C(=O)c1ccc(Br)s1)c1nc2cc3c(cc2s1)OCCO3	-	-	.	.	.
COc1ccccc1Oc1ccc(NC(=O)Cc2ccccc2)cc1	-	-	.	.	.
Cn1cc(CN2CCC(n3nccc3NC(=O)Cc3ccccc3)CC2)cn1	-	-	.	.	.
NC(=O)C1CCN(CC(=O)Nc2nc(-c3ccccc3)cs2)CC1	.	-	.	.	.
COc1ccc(C(c2nnnn2Cc2ccccc2)N2CCN(c3nc4ccccc4s3)CC2)cc1OC (centres undefined)	.	-	.	.	.
Cc1ccc(-c2cc(C(=O)Nc3ccccc3C)c3ccccc3n2)o1	-	-10	-40%	-	-	KCNQ2 patch conf=+
Cc1cccc(N(C(=O)Cc2cccs2)C(C(=O)NC2CCCC2)c2ccncc2)c1 (centres undefined)	.	-	.	.	.
CN(CC(=O)Nc1ccccc1Sc1ccccc1)C1CCCCC1	-	-6.7	-37%	-35%	-27%	KCNQ2 patch conf=-
CC1CCc2c(sc3ncnc(SCC(=O)Nc4ccc(C(=O)O)cc4)c23)C1 (centres undefined)	-	-	.	.	.
COc1ccc(CN(C)CC2CCCN(CCc3ccc(Cl)cc3)C2)cc1OC (centres undefined)	.	-	.	.	.
CCc1ccc(NC(=O)Cn2ncc3c4ccccc4n(C)c3c2=O)cc1	.	-	.	.	.
CC(C(=O)Nc1ccc(F)c(F)c1F)N(C)CC(=O)Nc1ccccc1Br (centres undefined)	-	-	.	.	.
SMILES	KCNQ2 pot	KCNQ2 inh	KCNQ2 inh conf	KCNQ1 spec	CHO parental ctr	others
CC(NC(=O)N(Cc1ccccc1)Cc1ccc2c(c1)OCO2)(C(F)(F)F)C(F)(F)F	.	-	.	.	.
O=S(=O)(/N=C(\Sc1ccccc1)c1ccccc1)c1ccc(Cl)cc1	-	-6.9	-	-	-
COc1ccc(Cl)cc1C(=O)NC(=S)Nc1ccccc1N1CCOCC1	-	-12	-28%	-	-	KCNQ2 patch conf=+
COc1ccc(NC(=O)C(NC(C)=O)C(=O)Nc2ccc(F)cc2)cc1 (centres undefined)	.	-	.	.	.
CC12CC3CC(C)(C1)CC(C(=O)Nc1nncs1)(C3)C2	-	-	.	.	.
OCCC1CN(Cc2nc3ccccc3s2)CCN1C1CCCC1 (centres undefined)	-	-	.	.	.
C=C(C)c1ccc(C(C)(C)NC(=O)N(Cc2ccccc2)Cc2ccco2)cc1	-	-6.9	-16%	-	-	KCNQ2 patch conf=-
Cc1c(CCOC(=O)CC23CC4CC(CC(C4)C2)C3)sc[n+]1CC(=O)c1ccc(Br)cc1	-	-10	-28%	-	-	KCNQ2 patch conf=+
COc1ccc(-c2nc(CSCC(=O)NC3CCCc4ccccc43)c(C)o2)cc1 (centres undefined)	-	-7.3	-29%	-	-	KCNQ2 patch conf=+
COc1cc2c(cc1OC)CN(CCC(=O)c1ccc(Br)cc1)CC2	-	-9.6	-45%	-43%	-36%	KCNQ2 patch conf=-
COc1ccc(N2C(C(C)=O)=NN(c3ccccc3)C2c2cccs2)cc1 (centres undefined)	-	-7.2	-32%	-37%	-25%	KCNQ2 patch conf=-
O=C(Nc1cc(C(F)(F)F)ccc1N1CCCC1)C1=COCCO1	.	-	.	.	.
COc1ccc(S(=O)(=O)N(CC(=O)NCc2ccncc2)c2ccc(C)cc2)cc1OC	-	-	.	.	.
